# Test results reported in PubChem BioAssay.
# For some of these results: Potency and affinity values are given separately. Inconclusive results are not listed. The list shows a part of the results. Entries that show only a call come without a potency. Active and inactive are the calls of the source. Unless noted, the rule behind the calls is not given here.
# Columns and labels:
# [1] = general cell-killing toxicity readout – plate reader, dry powder samples, cytotoxicity control for PAX8 inhibitor project, dose response (AID 743021)
# [2] = CMV-driven luciferase expression suppression in HEK293 – cell-based, luminescence, dry powder, counter-screen for Pax8 inhibitor project, dose response (AID 743020;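 active = signal-lowering compounds whose fitted half-maximal concentration is at or below twice the top tested dose in every run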;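 note: HEK293 cells stably expressing the CMV luciferase reporter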)
# [3] = IGROV1 cell killing – plate reader, dry powder samples, PAX8 inhibitor project, dose response (AID 743043);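 note: more negative means fewer viable cells or more cytotoxicity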
# [4] = toxicity toward immortalized ovarian surface epithelium – cell-based, plate reader, dry powder samples, cytotoxicity control for PAX8 inhibitor project, dose response (AID 743045);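 note: more negative values mean more cell killing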
# [5] = OVCAR8 cell viability loss – plate reader, dry powder samples, PAX8 project, dose response (AID 743197)
# [6] = A2780 cell killing – plate reader, dry powder samples, cytotoxicity control, dose response (AID 743046)
# [7] = OVCAR-3 cell viability loss – plate reader, dry powder samples, PAX8 inhibitor project, dose response (AID 743044); conditions: max activity: at 35 µM, stronger effect = lower value unless noted
# [8] = toxicity toward HepG2 liver cells – cell-based, plate reader, cherry-pick, antagonist series, cytotoxicity control, dose response (AID 743416)
# [9] = Ring1 de-repression measured by qPCR – cell-based, mouse ESC, RT-qPCR, cherry-pick, esBAF inhibitor project, confirmation (AID 743176;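 active = Ring1 gene expression raised more than 2-fold over untreated cells in both replicates at either tested dose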;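 note: Ring1 transcript normalised to actin housekeeping signal by TaqMan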); conditions: mouse ESC E14, Ring1 mRNA RT-qPCR fold change, stronger effect = higher value
# [10] = Fgf4 repression measured by qPCR – cell-based, mouse ESC, RT-qPCR, cherry-pick, esBAF inhibitor project, confirmation (AID 743177;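 active = Fgf4 expression under 0.8 fold of control in both repeat measurements at one or both tested doses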;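 note: Fgf4 transcript normalised to actin in duplex TaqMan qPCR; cells exposed to compound for 24 h before lysis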); conditions: mouse ESC E14, Fgf4 mRNA qPCR fold change, stronger effect = lower value
# [11] = Bmi1 mRNA increase in mouse ESCs – cell-based, RT-qPCR, mouse ESC, single point, cherry-pick, confirmation (AID 743180;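 active = Bmi1 expression fold change above 6 at either tested concentration, seen in replicate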;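 note: higher fold means more Bmi1 de-repression and stronger esBAF inhibition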); conditions: mouse ESC E14, Bmi1 mRNA qPCR fold, stronger effect = higher value
# [12] = viability loss in A549 cells – cell-based, plate reader, single point, cherry-pick, cytotoxicity control (AID 743188); conditions: at 25 µM
# [13] = viability loss in HepG2 cells – cell-based, plate reader, single point, cherry-pick, cytotoxicity control (AID 743189; in the data active = activity change below about -50%); conditions: at 25 µM, stronger effect = lower value
# [14] = viability loss in HEK293 cells – cell-based, plate reader, single point, cherry-pick, cytotoxicity control (AID 743190; in the data active = activity change below about -38%, passing the limit was not always enough); conditions: at 25 µM
smiles,measurement,setting,value
CCOC(=O)c1c(-c2ccc(F)cc2)csc1NC(=O)CN1C(=O)NC2(CCCCC2C)C1=O (stereo not given),outcome,[1],inactive
COc1cccc(-c2ccc([C@H]3[C@@H](CO)N(C(=O)Cc4ccccc4)[C@H]3C#N)cc2)c1,outcome,[2],inactive
same,outcome,[1],inactive
same,outcome,[3],inactive
same,outcome,[4],inactive
same,outcome,[5],inactive
C[C@H](CO)N1C[C@H](C)[C@H](CN(C)S(=O)(=O)c2ccc(Cl)cc2)OCCCC[C@H](C)Oc2ccc(NC(=O)Nc3ccc(C(F)(F)F)cc3)cc2C1=O,outcome,[2],inactive
same,outcome,[3],inactive
same,outcome,[4],inactive
same,outcome,[5],inactive
N#C[C@@H]1[C@H](c2ccc(C#CC3CCCCC3)cc2)[C@H](CO)N1S(=O)(=O)c1ccccc1,outcome,[2],inactive
same,outcome,[1],inactive
same,outcome,[4],inactive
same,outcome,[6],inactive
same,outcome,[5],inactive
Cc1ccc(S(=O)(=O)CC(CN2CCCCC2)N2CCCCC2)cc1 (stereo not given),outcome,[2],inactive
same,outcome,[1],inactive
same,outcome,[7],inactive
same,outcome,[4],inactive
same,outcome,[6],inactive
C[C@H]1CCCCO[C@H](CN(C)Cc2ccc(C(F)(F)F)cc2)[C@@H](C)CN([C@@H](C)CO)C(=O)c2cc(NS(=O)(=O)c3ccc(Cl)cc3)ccc2O1,outcome,[2],inactive
same,outcome,[1],inactive
same,max activity,[7],"16.3% [at 1 µM, stronger effect = lower value] (inactive)"
same,outcome,[4],inactive
same,outcome,[6],inactive
C[C@@H]1CCCCO[C@@H](CN(C)S(=O)(=O)c2ccc(Cl)cc2)[C@H](C)CN([C@H](C)CO)C(=O)c2cc(NS(=O)(=O)c3ccc(F)cc3)ccc2O1,outcome,[2],inactive
same,outcome,[1],inactive
same,max activity,[7],"22.4% [at 2.1 µM, stronger effect = lower value] (inactive)"
same,outcome,[4],inactive
same,outcome,[6],inactive
same,outcome,[5],inactive
Cn1nnnc1Sc1ncnc2scc(-c3cccc(S(C)(=O)=O)c3)c12,outcome,[1],inactive
C[C@@H]1CCCCO[C@H](CN(C)C(=O)C2CCCCC2)[C@@H](C)CN([C@@H](C)CO)C(=O)c2cc(NC(=O)Nc3ccc(F)cc3)ccc2O1,outcome,[2],inactive
same,outcome,[1],inactive
same,outcome,[4],inactive
Cc1ccc2c(c1)c1c3n2CCN(CC(N)=O)C3CCC1 (stereo not given),outcome,[1],inactive
C[C@H]1CCCCO[C@@H](CN(C)Cc2ccc(C(F)(F)F)cc2)[C@@H](C)CN([C@@H](C)CO)C(=O)c2cc(NC(=O)c3ccccc3)ccc2O1,outcome,[2],inactive
same,outcome,[1],inactive
same,outcome,[4],inactive
same,outcome,[6],inactive
C=C(C(=O)c1ccccc1)C(C(=C)C(=O)c1ccccc1)c1ccc(OC)cc1,outcome,[1],inactive
C[C@H]1CN([C@@H](C)CO)C(=O)c2cc(NS(=O)(=O)c3ccccc3)ccc2O[C@@H]1CN(C)Cc1ccc(Oc2ccccc2)cc1,outcome,[2],inactive
same,outcome,[1],inactive
same,outcome,[3],inactive
same,max activity,[7],"-20.4% [at 8 µM, stronger effect = lower value] (inactive)"
same,outcome,[4],inactive
same,outcome,[5],inactive
COc1cccc(N2CCN(C(=O)c3ccc(CS(=O)c4ccccc4Cl)o3)CC2)c1 (stereo not given),outcome,[1],inactive
COCC(=O)N1[C@H](CO)[C@H](c2ccc(-c3cccnc3)cc2)[C@@H]1C#N,outcome,[1],inactive
same,outcome,[3],inactive
same,outcome,[7],inactive
same,outcome,[4],inactive
same,outcome,[6],inactive
C[C@@H]1CN([C@H](C)CO)C(=O)c2cc(NS(=O)(=O)c3ccccc3)ccc2O[C@@H](C)CCCCO[C@@H]1CN(C)Cc1ccc(C(F)(F)F)cc1,outcome,[4],inactive
C#CCN(C[C@@H]1[C@@H](OC(=O)NCC2CCCCC2)[C@@H](OC(=O)NCC2CCCCC2)Cn2c(=O)ccc(=O)n21)S(=O)(=O)c1ccc(C)cc1,outcome,[1],inactive
O=C(O)c1cccc(COc2ccc3c(c2)CCC3)c1,outcome,[1],inactive
same,outcome,[8],inactive
O=C1c2cccc3cc([N+](=O)[O-])cc(c23)C(=O)N1CCN1CCCC1,outcome,[1],inactive
Cc1cc(C(C)(C)C)cc(C)c1Cn1c2[n+](c3ccc(C(F)(F)F)cc31)CCCCC2,outcome,[1],inactive
COc1cc2nc(C3CCC3)nc(N3CCN(c4ccccc4OC)CC3)c2cc1OC,outcome,[1],inactive
O=C(c1ccc(Cl)cc1)c1cnc(Nc2ccccc2)s1,fold change,"[9]; Ring1 fold increase, at 7 µM",1.37
same,fold change,[9]; at 33 µM,1.43 (inactive)
same,Fgf4 expression fold change,"[10]; Fgf4 expression, at 7 µM",1.07
same,Fgf4 expression fold change,[10]; at 33 µM,0.927 (inactive)
same,fold change,"[11]; Bmi1 de-repression, at 7 µM",1.41
same,fold change,[11]; at 33 µM,1.36 (inactive)
same,cell viability change % (negative = cytotoxic),[12],-9.73% (inactive)
same,"activity change, negative = inhibition",[13],-14.8% (inactive)
same,"activity change, negative = inhibition",[14],-18.7% (inactive)
C[C@H](O)[C@@H]1CN2CCc3c([nH]c4ccc(-c5ccc6c(c5)OCO6)cc34)[C@@H]2C[C@@H]1N(C)C(=O)NC1CCCCC1,outcome,[1],inactive
CC(C)CCCCCCCCCCCCC(=O)NCC(=O)NC1C(C)OC(Nc2ncnc3nc[nH]c23)C(O)C1O (stereo not given),outcome,[1],inactive
CC(Cc1cccs1)NC(=O)c1cccc(Cl)c1 (stereo not given),fold change,"[9]; Ring1 fold increase, at 7 µM",1.11
same,fold change,[9]; at 33 µM,1.07 (inactive)
same,Fgf4 expression fold change,"[10]; Fgf4 expression, at 7 µM",1.02
same,Fgf4 expression fold change,[10]; at 33 µM,1.08 (inactive)
same,fold change,"[11]; Bmi1 de-repression, at 7 µM",1.36
same,fold change,[11]; at 33 µM,1.53 (inactive)
same,cell viability change % (negative = cytotoxic),[12],-16% (inactive)
same,"activity change, negative = inhibition",[13],-51.2% (active)
same,"activity change, negative = inhibition",[14],-22.2% (inactive)
O=C(Nc1cccc(-c2ccc(N3CCCCC3)nn2)c1)C(F)(F)F,outcome,[1],inactive
COC(=O)[C@@]1(CCS(=O)(=O)c2ccccc2)N=C(c2ccc(OCCCO)cc2)O[C@H]1c1ccccc1,outcome,[1],inactive
same,outcome,[3],inactive
same,outcome,[4],inactive
same,outcome,[6],inactive
